A selection: hits, their analogues and other compounds. The true share with any hit is near 2.3%.
Abeta rescue: compounds reversing amyloid beta toxicity in yeast; AID 1347071; Potency, µM (series often up to 46.1 µM), hits mostly activators; yeast expressing A-beta42, growth rescue, OD600, 48 h; response scale: 0% DMSO, 100% iron-clioquinol control; 0.063% of 410,000 active; further: nearly all actives have a fitted effect of over 55% in size
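Yeast growth medium received pinned compounds, then yeast cells expressing toxic A-beta were added; plates incubated at 30 C for 48 hr. Growth read as absorbance at 600 nm, normalized to DMSO and equimolar FeCl3 plus clioquinol controls.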
uPA surface inh: inhibitors of cell surface uPA generation; cell surface uPA generation assay, qHTS; Potency, µM (series often up to 38.3 µM), for the others: at the highest dose activity change, negative = inhibition, usual class: inhibitors; 0.31% of 330,000 active; active means well fitted inhibition curve with a large enough effect; inconclusive means small, poorly fitted or top-dose-only effect; inactive means no such curve, though single readings can be large or run the other way; tested in mouse RAW 264.7 cells; further: on the % scale 0 is the no-effect control and ±100 the full control effect; nearly all actives have a fitted effect of over 55% in size
BCR signal inh: blocks chronic active B-cell receptor signaling | ABC-DLBCL IkBa-CBG/CBR reporter, luminescence ratio, 4 h | Potency, µM (top dose mostly 46.1 µM), for the others: at the top dose activity change, negative = inhibition, actives largely listed as inhibitors | 0.05% of 340,000 active | AID 493014; active means well fitted inhibition curve with a large enough effect in the signal ratio, with a control signal flat, not every such curve was filed as active; inconclusive means small, poorly fitted or top-dose-only effect, or effect the other way, or a change in a side signal; the % refers to the signal ratio;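 further: plate controls were basal doxycycline-induced cells for no effect and cells given 10 µM MG132 for full effect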
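TMD8 human ABC-DLBCL cells with doxycycline-inducible IκBα–green luciferase fusion and unfused red luciferase, in 0.5% FBS medium; compounds up to 46 uM, 4 h at 37C. Green/red luminescence ratio, filter-overlap corrected, fitted to concentration-response curves.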
TDP43 rescue: rescues yeast growth from TDP-43 toxicity. 1.8% of 410,000 active. Potency, µM (top dose mostly 46.1 µM), for the others: top-dose growth rescue (activation), most hits filed as activators. TDP-43 expressing yeast growth rescue, BacTiter-Glo, 24 h. AID 652104; further: % of control where 0% means no effect; nearly all actives have a fitted effect of over 50% in size
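Yeast cells expressing TDP-43 under galactose induction are exposed to compounds for 24 hr at 30 deg C. BacTiter-Glo luminescence measures growth, so protective compounds score as activators.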
aSyn yeast inh: rescues yeast growth from alpha-synuclein toxicity. Yeast expressing alpha-synuclein, growth rescue, BacTiter-Glo, 24 h. Potency, µM (titrated, usually from 46.1 µM), without a hit: at the highest dose growth rescue (activation), actives largely listed as activators. 0.14% of 370,000 active. AID 652106; further: % of control where 0% means no effect; nearly all actives have a fitted effect of over 65% in size
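Galactose-induced alpha-syn yeast (OD600=0.02, raffinose-pregrown) + pinned cpd, 24 hr, 30 deg C; growth by BacTiter-Glo luminescence. Growth restoration scores as activation.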
FUS yeast rescue: suppressors of FUS proteinopathy in yeast; AID 1347120; 0.24% of 390,000 active; Potency, µM (highest dose often 76.6 µM), usual class: activators; S. cerevisiae FUS-expressing, growth rescue, OD600, 24 h;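 further: plate controls were DMSO vehicle for no effect and reference control for full effect; nearly all actives have a fitted effect of over 55% in size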
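Quantitative HTS measuring growth restoration of FUS-toxic yeast. Galactose-induced cells (OD 0.005) were exposed 24hr at 30C to compounds at several concentrations, then absorbance at 600 nm was recorded.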
An asterisk follows results filed as active; i = inactive; ? = inconclusive; . = no result shown. Unless noted, the call rests on the fitted dose curve; in most records, active means well fitted curve in the direction sought with a large enough effect; inconclusive means small, poorly fitted or top-dose-only effect, or another doubt; inactive means no such curve, though single readings can be large; an effect the other way counts as inactive or inconclusive. Potency means the concentration at half of the fitted maximal effect.

SMILES	Abeta rescue	uPA surface inh	BCR signal inh	TDP43 rescue	aSyn yeast inh	FUS yeast rescue
O=C(CCC(=O)N1CCN(c2ccc(O)cc2)CC1)c1cccs1	i	4µM*	?	18%	10%	i
Nc1cc(N2CCCCC2)c(Cl)cc1[N+](=O)[O-]	i	-3%	?	13µM*	1%	i
CC1CCN(S(=O)(=O)c2cc([N+](=O)[O-])ccc2Cl)CC1	i	7.9µM*	0%	22%	2%	i
COc1ccc(OC)c(S(=O)(=O)NCCc2csc(-c3cccc(F)c3)n2)c1	i	.	.	?	.	?
Cc1ccc(C)c(S(=O)(=O)NCCc2csc(-c3ccc(Cl)cc3)n2)c1	i	.	.	22µM*	.	i
Fc1cccc(Cc2c(-c3ccccc3)nc3c4ccccc4ccn23)c1	i	.	.	14µM*	-5%	i
C=C(Cl)COc1ccc2c(CCC)cc(=O)oc2c1	i	0%	?	?	5%	i
COc1ccc(NC(=O)N(C)C[C@H]2Oc3c(NC(=O)Nc4ccccc4)cccc3C(=O)N([C@H](C)CO)C[C@@H]2C)cc1	i	-8%	-1%	7%	-1%	i
N#C/C(=C\c1c(F)cccc1Cl)C(=O)NC1CC1	i	-3%	-3%	13µM*	1%	i
CCOc1ccc(S(=O)(=O)Nc2cccc(C(=O)N3CCN(C(C)=O)CC3)c2)cc1	i	1%	3%	16%	1%	i
CCCCNc1c(-c2ccc(SC3CCCCC3)cc2)nc2cnccn12	i	0%	?	22µM*	-54%	?
CCCN(CC1CC1)C(=S)Nc1ccc(C(C)=O)cc1	i	0%	-2%	17%	7%	i
Cc1ccc(N=Cc2cc(Cl)cc(Cl)c2O)nc1	i	-1%	4%	-34%	-5%	i
Cc1ccc(N2C(=O)C(Cl)=C(N3CCOCC3)C2=O)c(C)c1	i	0%	1%	20µM*	-2%	i
COc1cccc2sc3ccc(C#CC4(O)CCCCC4)cc3c(=O)c12	i	?	?	16µM*	-7%	?
Cc1c(C(=O)NCc2ccccc2Cl)sc2ncnc(N(C)C3CCCCC3)c12	i	.	10%	?	.	i
O=C(O)CC1CCC(=C(Cl)Cl)C1 (stereo unspecified)	i	?	0%	-8%	11µM*	i
COc1ccc(S(=O)(=O)NCC(c2cccnc2)N2CCN(C)CC2)cc1C (stereo unspecified)	i	-9%	0%	-4%	?	i
CCOC(=O)c1ccc(NC(=O)C(C)N(c2ccc(OCC)cc2)S(C)(=O)=O)cc1 (stereo unspecified)	i	.	.	?	.	i
COc1ccc(C2C(C(=O)c3ccc(C)o3)=C(O)C(=O)N2c2cc(C)on2)cc1OC (stereo unspecified)	i	-2%	9%	11%	1%	i
COc1ccccc1NC(=S)NCc1ccccc1	?	-1%	?	21%	13%	i
COc1cc(N)c(Cl)cc1Cl	i	2%	-11%	3%	-5%	i
COc1ccc2c(=O)c(-c3ccccc3)c(C)oc2c1	i	-8%	3%	11µM*	6%	i
C/C(=N\NC(=O)c1ccc(Cl)cc1)c1cccs1	i	-13%	?	-1%	-4%	i
CC(C)(C)c1ccc(OCC(=O)NNC(=S)NC(=O)c2ccco2)c(Br)c1	i	3%	1%	?	14%	.
CC(=O)c1ccc(NC(=O)CN2CCC(NC(=O)C3CCCCC3)CC2)cc1	i	-4%	?	2%	-3%	i
COC(=O)c1cc2sc(Cl)cc2n1CC(=O)Nc1cc(OC)cc(OC)c1	i	.	.	9%	.	i
O=C(O/N=C\c1ccc(N2CCOCC2)c([N+](=O)[O-])c1)c1ccccc1Cl	i	3%	-15%	14µM*	12%	.
